Over roughly 18,000 sequences, “TetR repression strength (sort-seq, GFP reporter)” has its median near 0.23; the highest 2% begin near 0.68. Shown is part of a subset that was picked to be rich in the highest values.

Sequence of TetR (class B, Tn10) (P04483 whole entry): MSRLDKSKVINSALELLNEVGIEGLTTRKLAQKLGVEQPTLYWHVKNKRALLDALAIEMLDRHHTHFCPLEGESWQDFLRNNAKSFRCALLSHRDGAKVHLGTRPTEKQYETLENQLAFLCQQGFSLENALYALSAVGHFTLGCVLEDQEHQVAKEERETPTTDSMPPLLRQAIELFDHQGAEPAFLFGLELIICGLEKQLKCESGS

For the assay, the target named is TetR (class B, Tn10) (UniProt P04483). The experiment in a line: TetR repression strength (sort-seq, GFP reporter) (relative to tetO2 = 1); higher = stronger repression. Particulars: E. coli. The method, boiled down:
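In LB with 50 µg/mL chloramphenicol, E. coli SIG10-MAX holding a low-copy library with eight randomized operator positions between a constitutive promoter and sfGFP, plus constitutive TetR, grew for 5 h at 37 °C. FACS then sorted 10^6 cells into 13 fluorescence bins for Illumina sequencing of each bin. Repression strength equals the top bin index plus one less the read-weighted mean bin, normalized to the unaltered operator. Values from three independent transformations were averaged when reads were ≥30 in every replicate and the CV was ≤0.5.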
With TCCCCGTTAGTTTTAGAGA, the TetR repression strength worked out at 0.25.
Sequence TCCCTATCAGTAATTGAGA yielded a TetR repression strength of 0.787.
In the case of TCCCTGTAAGTATGGGAGA, the TetR repression strength stood at 0.174.
With TCCCGTTCAGTGAGAGAGA, the TetR repression strength came out at 0.516.
The sequence TCCCGAGTAGTAGGGGAGA returned a TetR repression strength of 0.0701.
The same measure for TCCCAGAAAGTCAATGAGA: 0.289; for TCCCGTCCAGTCTGAGAGA: 0.152.
TCCCTTTAAGTGCGCGAGA: the TetR repression strength amounted to 0.764.
The sequence TCCCGTCAAGTAATAGAGA showed a TetR repression strength of 0.331.
In the case of TCCCGACTAGTCAGGGAGA, the TetR repression strength was 0.515.
For TCCCTTTGAGTGCATGAGA, the TetR repression strength was determined as 0.403.
For TCCCTGGTAGTACGAGAGA, the TetR repression strength amounted to 0.219.
As for TCCCCCCAAGTCGGCGAGA, the TetR repression strength was 0.00669.
As to TCCCGAAGAGTCTTAGAGA, the TetR repression strength stood at 0.279.
The same measure for TCCCGCTTAGTTAGGGAGA: 1.02.
TCCCGACAAGTAGCTGAGA returned a TetR repression strength of 0.187.
TCCCTTTCAGTGACTGAGA: the TetR repression strength was 0.435.
Sequence TCCCCATCAGTGAGCGAGA showed a TetR repression strength of 0.19.
Regarding TCCCCATCAGTTCCGGAGA, the TetR repression strength came out at 0.207.
In the case of TCCCAGCAAGTGGGTGAGA, the TetR repression strength stood at 0.699.
In turn, TCCCTCAGAGTTCCAGAGA gave a TetR repression strength of 0.313.
The same measure for TCCCTGAGAGTGCTGGAGA: 0.564; for TCCCTCCTAGTGTGGGAGA: 0.194.
In turn, TCCCAACTAGTCGAAGAGA registered a TetR repression strength of 0.267.
The sequence TCCCTTAAAGTATTCGAGA showed a TetR repression strength of 0.311.
TCCCTATGAGTTATAGAGA came in with a TetR repression strength of 0.439.
TCCCATTCAGTCTTTGAGA returned a TetR repression strength of 0.228.
The same measure for TCCCCGAGAGTGTTGGAGA: 0.156; for TCCCTGAAAGTCTACGAGA: 0.815.
Take TCCCGGGAAGTTACGGAGA: the TetR repression strength is 0.707.
Sequence TCCCGTGCAGTGACCGAGA gave a TetR repression strength of 0.709.
As for TCCCAGCGAGTGAGCGAGA, the TetR repression strength was found to be 0.153.
The same measure for TCCCCCTCAGTTGTAGAGA: 0.237; for TCCCGGCCAGTTCGTGAGA: 0.197.
TCCCTACTAGTTACAGAGA registered a TetR repression strength of 0.0592.
The sequence TCCCTATCAGTGATGGAGA had a TetR repression strength of 0.999.
In turn, TCCCGTCTAGTTGAGGAGA registered a TetR repression strength of 0.24.
For TCCCTCCGAGTAGGCGAGA, the TetR repression strength stood at 0.745.
The same measure for TCCCTTGGAGTCGGGGAGA: 0.319; for TCCCCTATAGTATAGGAGA: 0.0691; for TCCCTATTAGTGGTGGAGA: 0.0415.
As for TCCCTATCAGTGAATGAGA, the figure is 0.781; as for TCCCGCGTAGTCCGCGAGA, 0.172.
In turn, TCCCACTTAGTTGCTGAGA yielded a TetR repression strength of 0.19.
Sequence TCCCACTGAGTCAGAGAGA returned a TetR repression strength of 0.279.
In turn, TCCCGTGCAGTGCTTGAGA returned a TetR repression strength of 0.207.
As to TCCCTGGTAGTCGAAGAGA, the TetR repression strength stood at 0.187.
The sequence TCCCGCAGAGTGTAAGAGA returned a TetR repression strength of 0.753.
TCCCCTCGAGTCTGAGAGA yielded a TetR repression strength of 0.89.
TCCCCTCTAGTGTAAGAGA had a TetR repression strength of 0.155.
As for TCCCGAACAGTGTGTGAGA, the figure is 0.161.
As for TCCCAGGAAGTGATTGAGA, the figure is 0.266; as for TCCCGGGTAGTTCGGGAGA, 0.723; as for TCCCTGTTAGTGCGGGAGA, 0.226.
Regarding TCCCTTTCAGTTTCAGAGA, the TetR repression strength amounted to 0.206.
TCCCCTTCAGTTACTGAGA: the TetR repression strength came out at 0.28.
With TCCCTGTAAGTTGATGAGA, the TetR repression strength was 0.236.
In turn, TCCCGGACAGTTTGGGAGA showed a TetR repression strength of 0.473.
The same measure for TCCCGGGTAGTCCGGGAGA: 0.112; for TCCCAAATAGTGGGAGAGA: 0.214; for TCCCAGCTAGTGAGAGAGA: 0.36.
As for TCCCGTATAGTCTGTGAGA, the TetR repression strength came to 0.0605.
Sequence TCCCGGGAAGTCCGCGAGA returned a TetR repression strength of 0.144.
For TCCCGTTCAGTGCTAGAGA, the TetR repression strength came to 0.681.
In turn, TCCCTCATAGTGCTCGAGA came in with a TetR repression strength of 0.581.
Take TCCCACTCAGTTATAGAGA: the TetR repression strength worked out at 0.661.
In turn, TCCCCCCCAGTCTAGGAGA had a TetR repression strength of 0.8.
Sequence TCCCCAAAAGTGTGGGAGA had a TetR repression strength of 0.821.
The same measure for TCCCTAACAGTGGTAGAGA: 0.415.
Take TCCCGTCGAGTGTTCGAGA: the TetR repression strength was determined as 0.218.
In turn, TCCCGTGCAGTGGGAGAGA returned a TetR repression strength of 0.177.
In turn, TCCCCGATAGTCGACGAGA yielded a TetR repression strength of 0.0424.
The same measure for TCCCCCTAAGTTATAGAGA: 0.525; for TCCCCACCAGTGTCAGAGA: 0.334.
Consider TCCCCCATAGTCGGCGAGA, for which the TetR repression strength stood at 0.134.
TCCCTATCAGTGAGGGAGA came in with a TetR repression strength of 0.5.
TCCCTCGAAGTAGGGGAGA gave a TetR repression strength of 0.154.
In the case of TCCCCAGTAGTCGCTGAGA, the TetR repression strength is 0.311.
For TCCCCTGGAGTAGGCGAGA, the TetR repression strength is 0.0907.
The same measure for TCCCCGAGAGTGCCAGAGA: 0.411.
In turn, TCCCTGTAAGTCGTGGAGA displayed a TetR repression strength of 0.309.
Regarding TCCCACTGAGTGAGAGAGA, the TetR repression strength was 0.473.
For the sequence TCCCTAGCAGTTGTAGAGA, the TetR repression strength turned out to be 0.509.
As for TCCCGGACAGTGTGAGAGA, the TetR repression strength turned out to be 1.2.
For TCCCCTAAAGTACAGGAGA, the TetR repression strength is 0.0737.
As for TCCCATTCAGTATCGGAGA, the figure is 0.159.
TCCCACGGAGTCGCGGAGA yielded a TetR repression strength of 0.172.
The same measure for TCCCGCTGAGTGATAGAGA: 0.483; for TCCCCGGGAGTTAATGAGA: 0.517; for TCCCGGGGAGTTACAGAGA: 0.903.
TCCCTGGTAGTGAGAGAGA showed a TetR repression strength of 0.326.
As for TCCCTAATAGTGCTTGAGA, the figure is 1.01.
As for TCCCGCATAGTACGTGAGA, the figure is 0.273.
TCCCCTGTAGTGATAGAGA had a TetR repression strength of 0.387.
As for TCCCTAGTAGTGCAAGAGA, the figure is 0.538; as for TCCCCGCCAGTCCAGGAGA, 0.104; as for TCCCGATAAGTAGCTGAGA, 0.921.
Turning to TCCCGACCAGTATGCGAGA, the TetR repression strength turned out to be 0.0346.
The sequence TCCCCGTGAGTACGTGAGA came in with a TetR repression strength of 0.226.
Sequence TCCCTGTTAGTGGGGGAGA registered a TetR repression strength of 0.737.
For the sequence TCCCAACAAGTGAGTGAGA, the TetR repression strength came out at 0.42.
TCCCGGCCAGTCAAAGAGA gave a TetR repression strength of 0.406.
